The experiment is described as follows: P-glycoprotein substrates identified in KB-8-5-11 adenocarcinoma cell line, qHTS therapeutic library screen (AID 1346987). Note: nearly all actives have a fitted effect of over 65% in size. The following applies: KB-8-5-11 (P-gp overexpressing) viability, CellTiter-Glo, 72 h; series mostly up to 44.5 µM. The method in brief:
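Steps: plate 500 KB-8-5-11 cells/well in DMEM + 10% FCS (colchicine removed); pin compounds in dose-response; incubate 72 h, 37 degree C, 5% CO2; add CellTiter-Glo, 5 min; read luminescence.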

From PubChem BioAssay (NCATS) come the findings set out here.

Each structure is given as a SMILES string. Records with an inconclusive call do not appear. Where a call stands in place of a potency, no number is given. Calls of active or inactive are those of the source. Calls come from the whole dose curve; as a rule, active = well fitted inhibition curve with a large enough effect; inconclusive = small, poorly fitted or top-dose-only effect; inactive = flat fitted curve, though single readings scatter.
Potency is the fitted concentration of half-maximal effect.

With `CCCCCCCCC(=O)N[C@H](CN1CCCC1)[C@H](O)c1ccc2c(c1)OCCO2`, the Potency was 16.4 µM (active).

For the compound `CN(C)[C@@H]1CCc2[nH]c3ccc(NC(=O)c4ccc(F)cc4)cc3c2C1`, the Potency entry was “inactive”.

On to `COC1CC(O[C@H]2CC[C@]3(C)C4CC[C@]5(C)C(C6=CC(=O)OC6)=CCC56OC46CC[C@@H]3C2)OC(C)C1O[C@@H]1O[C@H](CO[C@@H]2O[C@H](CO)[C@@H](O)[C@H](O)[C@H]2O)[C@@H](O)[C@H](O)[C@H]1O` (some centres not stated), for which the Potency was 3.1 µM (active).

`COc1cc(C#N)ccc1S(=O)(=O)Nc1ccc2c(c1)cc(C)c(=O)n2C`: the Potency result was “inactive”.

For `COc1cc(N2CCOCC2)ccc1NC(=O)c1csc(-c2cccnc2)n1`, the Potency is 11.6 µM (active).

With `CNCCCC1(c2ccccc2)OC(C)(C)c2ccccc21` (configuration not stated), the Potency entry is “inactive”.

As for `Fc1ccc2[nH]ccc2c1-c1nc(N2CCOCC2)c2sc(CN3CCN(CC4CC4)CC3)cc2n1`, the Potency was 20.6 µM (active).

As for `C[C@]12CC[C@@H]3c4ccc(O)c(O)c4CC[C@H]3[C@@H]1CCC2=O`, the Potency entry is “inactive”.

As to `C=CCCN1CCC2(CC1)CN(C(=O)c1c(F)cccc1F)c1ccc(Cl)cc12`, the Potency result was “inactive”.

Consider `CC(C)c1ccc(NC(=O)Cn2cnc3c2c(=O)n(C)c(=O)n3C)cc1`, for which the Potency entry was “inactive”.

Consider `O=C(Nc1cccc2cccnc12)c1ccc(N2C(=O)[C@@H]3C4C=CC(C4)[C@@H]3C2=O)cc1`, for which the Potency entry was “inactive”.

Turning to `CCNC(=O)Nc1ccc(-c2nc3c(c(N4CCOCC4C)n2)CCN(C2COC2)C3)cc1` (configuration not stated), the Potency was 1.84 µM (active).

Take `CC(C)c1cccc(C(C)C)c1NC(=O)Nc1ccc(Sc2ccc([N+](=O)[O-])cc2)cc1`: the Potency was 5.8 µM (active).

As for `C=C1C(=O)O[C@@H]2/C=C(\CO)CC/C=C(\CO)[C@H](OC(C)=O)C(OC(=O)C(C)CC)C12` (some centres not stated), the Potency entry is “inactive”.

`C/C=C/C=C/C=C/C(=O)O[C@@H]1C=C2COC(=O)[C@]2(O)[C@@]2(C)CCCC(C)(C)[C@H]12`: the Potency entry is “inactive”.

As for `Cn1nc(C(C)(C)C)cc1C(=O)N[C@@H](Cc1cccc(Cl)c1)C(=O)NCC#N`, the Potency entry is “inactive”.

Turning to `O=C(CCCN1CCC(n2c(=S)[nH]c3ccccc32)CC1)c1ccc(F)cc1`, the Potency was 9.2 µM (active).

With `CCN1CCCC1CNC(=O)c1cc(S(=O)(=O)CC)ccc1OC` (configuration not stated), the Potency result is “inactive”.

As to `O=C(Cn1cnnn1)N[C@@H]1C(=O)N2C(C(=O)O)=C(CSc3nncs3)CS[C@H]12`, the Potency entry was “inactive”.

In the case of `N#Cc1cc(CN2CCC(Nc3ncnc4sc(Cl)cc34)CC2)ccc1F`, the Potency is 9.2 µM (active).

Take `COC(=O)/C=C/C=C/C(=O)OC1C=C2COC(=O)C2(O)C2(C)CCCC(C)(C)C12` (configuration not stated): the Potency entry is “inactive”.

With `O=C(Nc1ccc(CN2CCOCC2)cc1)c1ccc(-c2cccc(Cl)c2)o1`, the Potency was 16.4 µM (active).

For `CCNc1nc(Nc2cc(F)c(C(=O)N3CCOCC3)cc2OC)ncc1C(F)(F)F`, the Potency was 9.2 µM (active).

As for `Cn1ncc(Cl)c1-c1cc(C(=O)N[C@H](CN)Cc2ccc(F)c(F)c2)oc1Cl`, the Potency was 16.4 µM (active).

As for `CCC(C)(C)OC(=O)N[C@@H](Cc1c[nH]c2ccccc12)C(=O)N[C@@H](CCSC)C(=O)N[C@@H](CC(=O)O)C(=O)N[C@@H](Cc1ccccc1)C(N)=O`, the Potency entry was “inactive”.

As to `C/C=C/C=C/C=C/C(=O)O[C@@H]1C=C(CO)C(O)(C(=O)OC)[C@@]2(C)CCCC(C)(C)C12` (some centres not stated), the Potency entry was “inactive”.

As for `CN1CC(O)c2cc(N=NC(N)=O)c(O)cc21` (configuration not stated), the Potency entry is “inactive”.

Take `CCOc1ccc(CCNC(=O)c2cc3sc(Cl)cc3n2C)cc1OCC`: the Potency entry is “inactive”.

On to `CNc1cc2[nH]c(=O)n(-c3ccc(NC(=O)NS(=O)(=O)c4ccc(Cl)s4)cc3)c(=O)c2cc1F`, for which the Potency result was “inactive”.

With `CCCCC(=O)O`, the Potency result was “inactive”.

As to `N[C@@H]1c2cccnc2[C@H](OC(=O)N2CCC(n3c(=O)[nH]c4ncccc43)CC2)CC[C@H]1c1cccc(F)c1F`, the Potency entry is “inactive”.

In the case of `C=C(C)C1CC(O)C(C)C12CC(O)C1(C)OC1C2O` (configuration not stated), the Potency is 3.66 µM (active).

On to `CN1CCC(c2cn(C)c3ccc(OS(=O)(=O)c4c(F)cccc4F)cc23)CC1`, for which the Potency is 18.4 µM (active).

`Cc1csc(N(C(=O)CSc2ccc(-c3ccccc3)nn2)C2CC2)n1`: the Potency result was “inactive”.

Turning to `C=C1C(=O)O[C@@H]2C[C@H](C)C3=CC(=O)[C@H](O)[C@@]3(C)C[C@H]12`, the Potency result was “inactive”.

As to `C[C@@H](NC(=O)C(=O)c1c[nH]c2ccc([N+](=O)[O-])cc12)c1ccccc1`, the Potency result was “inactive”.

Take `CC1(C)S[C@@H]2[C@H](NC(=O)C(C(=O)Oc3ccc4c(c3)CCC4)c3ccccc3)C(=O)N2[C@H]1C(=O)O` (some centres not stated): the Potency result is “inactive”.
